Experimental data reported in PMC5540273 (PLoS ONE, 2017).

Tests used:
Conditions in all cases: concentration: 1 μM, replicates: in singlicate; n = 1
[1] = tested on: ACVR2B
[2] = tested on: ACVRL1
[3] = tested on: T1, ADCK3
T1 construct: gene CABC1

[4] = tested on: ADCK4
[5] = tested on: AKT1
[6] = tested on: AKT2
[7] = tested on: AKT3
[8] = tested on: ALK
[9] = tested on: T2, AMPK-alpha1
T2 construct: gene PRKAA1

[10] = tested on: T3, AMPK-alpha2
T3 construct: gene PRKAA2

[11] = tested on: ANKK1
[12] = tested on: T4, ARK5
T4 construct: gene NUAK1

[13] = tested on: T5, ASK1
T5 construct: gene MAP3K5

[14] = tested on: T6, ASK2
T6 construct: gene MAP3K6

[15] = tested on: AURKA
[16] = tested on: AURKB
[17] = tested on: AURKC
[18] = tested on: AXL
[19] = tested on: T7, BIKE
T7 construct: gene BMP2K

[20] = tested on: BLK
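Further: KINOMEscan kinase panel screen.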

| SMILES | %Inh [1] [%] | %Inh [2] [%] | %Inh [3] [%] | %Inh [4] [%] | %Inh [5] [%] | %Inh [6] [%] | %Inh [7] [%] | %Inh [8] [%] | %Inh [9] [%] | %Inh [10] [%] | %Inh [11] [%] | %Inh [12] [%] | %Inh [13] [%] | %Inh [14] [%] | %Inh [15] [%] | %Inh [16] [%] | %Inh [17] [%] | %Inh [18] [%] | %Inh [19] [%] | %Inh [20] [%] |
| --- | --- | --- | --- | --- | --- | --- | --- | --- | --- | --- | --- | --- | --- | --- | --- | --- | --- | --- | --- | --- |
| Fc1cc(Cl)ccc1Nc1ccnc2cc(-c3ccc(CN4CCCCC4)o3)ccc12 [GW560116] | 52 | 0 | 0 | 38 | 0 | 0 | 0 | 4 | 0 | 0 | 0 | 0 | 0 | 0 | 95.7 | 0 | 0 | 0 | 0 | 55 |
| Fc1cc(Cl)ccc1Nc1ccnc2cc(I)ccc12 [GW551191] | 85 | 5 | 0 | 23 | 0 | 18 | 58 | 29 | 0 | 0 | 5 | 3 | 0 | 0 | 0 | 28 | 41 | 0 | 16 | 38 |
| O=S(=O)(c1ccc(-c2ccnc3[nH]ccc23)cc1)N1CCCC1 [GSK846226] | 0 | 0 | 7 | 21 | 0 | 0 | 0 | 10 | 0 | 0 | 0 | 0 | 3 | 14 | 13 | 20 | 60 | 46 | 87 | 0 |
| Nc1nc(-c2nccs2)c(-c2ccnc3ccccc23)s1 [GW693542] | 48 | 15 | 0 | 39 | 0 | 3 | 100 | 36 | 0 | 12 | 6 | 0 | 5 | 0 | 0 | 0 | 0 | 42 | 4 | 42 |
| COc1ccc(C2=C(Nc3cccc(C(=O)O)c3)C(=O)NC2=O)cc1 [SB-390765] | 0 | 1 | 0 | 0 | 1 | 0 | 14 | 2 | 23 | 2 | 6 | 5 | 9 | 21 | 18 | 26 | 0 | 19 | 18 | 0 |
| CCn1c(-c2cccnc2O)nc2cnccc21 [SB-736715] | 0 | 0 | 0 | 88 | 2 | 0 | 0 | 0 | 0 | 0 | 0 | 0 | 0 | 0 | 8 | 0 | 0 | 38 | 0 | 0 |
| COC(=O)c1c(-c2ccccc2)c2cc(OC)ccc2c(=O)n1Cc1ccccc1 | 0 | 0 | 0 | 0 | 1 | 12 | 0 | 28 | 21 | 0 | 0 | 27 | 0 | 37 | 25 | 22 | 0 | 0 | 0 | 0 |
| O=C(Nc1n[nH]c2cc(-c3cccc(F)c3F)ccc12)C1CC1 [SB-733894] | 18 | 29 | 6 | 0 | 0 | 0 | 1 | 0 | 0 | 0 | 0 | 0 | 0 | 5 | 23 | 25 | 54 | 0 | 21 | 0 |
| Cc1ccc(NC(=O)Nc2cccc(Cl)c2)cc1-c1ccc(C(=O)Nc2ccncc2)cc1 [GSK1398468] | 1 | 0 | 5 | 34 | 0 | 8 | 0 | 20 | 7 | 13 | 17 | 6 | 2 | 0 | 15 | 14 | 44 | 0 | 29 | 0 |
| Cc1cccc(-c2nc(Nc3ccncc3)c3ccccc3n2)n1 [GW855857] | 36 | 65 | 27 | 0 | 20 | 0 | 0 | 0 | 0 | 12 | 0 | 0 | 0 | 0 | 0 | 10 | 0 | 7 | 1 | 1 |
| Cc1c(Cn2ccn3c(=O)cc(N4CCOCC4)nc23)cccc1C(F)(F)F [GSK2289044] | 0 | 0 | 32 | 0 | 0 | 19 | 86 | 5 | 23 | 17 | 6 | 9 | 4 | 7 | 7 | 0 | 3 | 7 | 0 | 0 |
